# Calls of active or inactive are those of the source.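 Rule for the calls: active = inhibition above the hit cutoff set in the earlier primary screen (cut at about 27% in these data); inactive = the rest.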
# Molecular target: Protein phosphatase methylesterase 1 (Homo sapiens) (UniProt Q9Y570)
# Assay: PME-1 inhibitor activity retest, confirmation, biochemical, fluorescence polarization, FP-Rh probe, triplicate (AID 2171);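 note: 0% = enzyme with DMSO and 100% = wells lacking PME-1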
# Conditions: recombinant PME-1, FP-Rh probe fluorescence polarization; at 5.9 µM; stronger effect = higher value
# Chain of Protein phosphatase methylesterase 1 (Homo sapiens) (Q9Y570 whole entry, looked up): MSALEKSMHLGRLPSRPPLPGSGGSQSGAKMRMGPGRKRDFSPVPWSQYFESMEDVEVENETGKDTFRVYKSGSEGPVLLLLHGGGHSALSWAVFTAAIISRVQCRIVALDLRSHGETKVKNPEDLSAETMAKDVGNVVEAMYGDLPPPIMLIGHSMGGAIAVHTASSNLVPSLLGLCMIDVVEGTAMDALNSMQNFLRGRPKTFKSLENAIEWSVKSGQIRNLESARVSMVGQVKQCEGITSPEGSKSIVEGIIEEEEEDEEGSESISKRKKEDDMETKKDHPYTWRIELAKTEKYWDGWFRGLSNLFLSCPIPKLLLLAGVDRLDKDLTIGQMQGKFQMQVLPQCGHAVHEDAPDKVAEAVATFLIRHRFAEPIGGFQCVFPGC
row,SMILES,inhibition
1,C=CCn1c(O)c(N=Nc2ccccc2O)c2ccccc21,29.2% (active)
2,O=C1CN(C(=O)c2ccccc2F)C(c2ccccc2)c2cc(F)ccc2N1 (stereo not given),16.4% (inactive)
3,O=[N+]([O-])c1ccccc1N/N=C/c1c[nH]c2ccccc12,42.3% (active)
4,CCCCN(CCCC)CCNC(=O)c1cn(C)c2ccc(S(=O)(=O)N(C)C3CCCCC3)cc2c1=O,58.5% (active)
5,Oc1cccc(Nc2nc(O)c(/C=C3\C=Nc4ccccc43)s2)c1,-7.79% (inactive)
6,CCOC(=O)Cc1csc(NC(=O)c2sc3nc4cc(C)ccc4cc3c2N)n1,20.8% (inactive)
7,N#C/C(=C(\O)c1cc(Cl)sc1Cl)c1nc2ccccc2[nH]1,21.8% (inactive)
8,COC(=O)c1cccc(C#CC(NP(=O)(c2ccccc2)c2ccccc2)c2ccccc2)c1 (stereo not given),35.1% (active)
9,O=C(O)c1cccc(-c2ccc(/C=N/Nc3ccc([N+](=O)[O-])cc3)o2)c1,31.7% (active)
10,COc1ccc(-c2nc(-c3ccccc3)c(-c3cc([N+](=O)[O-])ccc3C)[nH]2)cc1O,-4.82% (inactive)
11,CCn1c(=O)c2cc(C(=O)Nc3ccc(OC)cc3OC)sc2c2ccccc21,21.5% (inactive)
12,O=C(Nc1ccc([N+](=O)[O-])cc1)Nc1ccc2[nH]c(=O)[nH]c2c1,-15.6% (inactive)
13,O=C(CN1CCCc2ccccc21)N/N=C/c1c(O)ccc2ccccc12,5.54% (inactive)
14,Oc1[nH]c2ccccc2c1N=Nc1ncnc2c1oc1ccccc12,35% (active)
15,COc1ccc(/C=N\NC(=O)c2cc(O)c(O)c(O)c2)cc1COc1ccc(C(=O)OCC(C)C)cc1,-24.1% (inactive)
16,CC(=O)NC(c1cccs1)c1cc([N+](=O)[O-])c2cccnc2c1O (stereo not given),12% (inactive)
17,Nc1ccc(O)c2c1C(=O)c1ccccc1C2=O,46.5% (active)
18,Cc1ccc(-c2ccccc2NC(=O)CS(=O)CC(=O)Nc2ccc(C)c(Cl)c2)o1 (stereo not given),0.73% (inactive)
19,CC(C)c1ccc2c(c1)C1(NN=C(c3ccccc3)S1)C(=O)N2 (stereo not given),33.9% (active)
20,O=C(CSc1c(F)c(F)cc(F)c1F)Nc1ccc(C2SCCS2)cc1,5.01% (inactive)

row,SMILES,inhibition
1,CCOC(=O)c1ccc(NC(=O)Nc2ccc3c4c(cccc24)C(=O)N3CC)cc1,16.2% (inactive)
2,CCc1cccc2c(C(=O)COC(=O)c3ccc([N+](=O)[O-])s3)c[nH]c12,24.6% (inactive)
3,COc1cc(OC)cc(-c2nnc(Nc3nc4c(F)cccc4s3)o2)c1,56.2% (active)
4,COc1ccc2ccccc2c1C(O)c1nccn1C (stereo not given),23.1% (inactive)
5,COc1ccccc1NC(=O)CCC(=O)Nc1nnc(C(F)(F)F)s1,4.64% (inactive)
6,CCCN(CC(=O)Nc1ccccc1C)C(=O)COC(=O)CSc1ccc([N+](=O)[O-])cc1,17.4% (inactive)
7,CCOC(=O)c1ccc(Nc2nc(N)c3cc(OC)c(OC)cc3n2)cc1,27.9% (active)
8,O=C(O)/C(CC(=O)c1ccc(Cl)cc1)=N/Nc1ccc([N+](=O)[O-])cc1[N+](=O)[O-],42.7% (active)
9,COc1ccccc1NS(=O)(=O)c1cccc(-n2c(O)c(C=Nc3ccccc3C(=O)O)c3ccccc3c2=O)c1,85.7% (active)
10,Cc1nc2ccccc2nc1N/N=C/c1ccc(O)cc1O,36.4% (active)
11,Oc1cccc(NC(=S)N=Nc2c(O)[nH]c3ccc(Br)cc23)c1,42% (active)
12,O=C1Nc2ccc(Br)cc2C12NNc1ccccc1O2 (stereo not given),38.5% (active)
13,CCN(CC)C(=O)CSc1nc2c(sc(=S)n2-c2ccccc2)c(=O)n1Cc1ccco1,78.6% (active)
14,COc1ccc(Nc2ncnc3sc(-c4ccccc4)cc23)cc1,10.1% (inactive)
15,CCC(CNc1cc(OC)cc2cccnc12)NC1CCCCC1 (stereo not given),9.75% (inactive)
16,O=C(O)c1ccc(N/N=C/c2ccc(OC(=O)c3cccc(Cl)c3)cc2)cc1,37% (active)
17,O=C(O)c1cc(NN=C2c3ccccc3-c3ccccc32)ccc1Cl,41.9% (active)
18,N#CC1=C(N)C(C#N)(C#N)C(c2ccncc2)C2CN(C(=O)OCc3ccccc3)CC=C12 (stereo not given),28.3% (active)
19,CCNc1cc(O)ccc1C,2.02% (inactive)
20,COc1ccc(/C=C2\Sc3ccc(C(=O)N4CCN(Cc5ccccc5)CC4)cc3N(C)C2=O)cc1OC,46.9% (active)
